Measurements from PubChem BioAssay AID1347426 (Functional Genomics Laboratory (NCATS/FGL), 2020).
Among all 31,000 sequences or so, about 1,400 (4.5%) were called active.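 The calls were made as follows: active = median seed-adjusted z-score above 1 or below -1; inactive = the rest.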 Many of the other results were omitted from the sample, so actives are more common in it than they were.

Assay: Novel Modifiers of Survival Motor Neuron (SMN) Protein: Gene Identification via Genome-wide siRNA Screen
Settings: HEK293T SMN2-luciferase reporter, siRNA knockdown, 72 h; actives lie on both sides
Text: Spinal muscular atrophy (SMA) is the most common neuromuscular autosomal recessive disorder and one of the leading genetic causes of infant death. SMA results from mutations inducing loss of function or deletion in the survival of motor neuron-1 gene (SMN1), leading to deficiency of the survival motor neuron (SMN) protein. Although a second nearly identical gene, SMN2, is retained in humans, its expression primarily produces an aberrantly spliced isoform that is largely unstable and quickly degraded. We performed a genome-wide RNAi screen using a cell-based reporter assay to identify genes and pathways that modulate SMN protein stability. The screen identified over 200 genes that led to the greatest increase or decrease in luciferase expression.
Using HEK293T cells stably expressing a luciferase reporter that combines the promoter and splicing based cassettes in tandem with the major portion of the native SMN2 cDNA with luciferase, we performed a genome-wide RNAi screen to identify modulators of SMN protein levels. Luciferase is expressed when full-length SMN protein is generated with luminescence signal proportional to SMN protein levels. Our luciferase-based reporter assay was used to screen Ambion Silencer Select Human Druggable Genome siRNA library (10418 genes, 3 unique siRNAs per gene) using lipid-based reverse transfection.
Briefly, 1 pmol of each siRNA was spotted to a well of a 384-well plate (Corning, Corning, NY) and 20 microL of serum-free DMEM containing […] of Lipofectamine RNAiMax (Life Technologies, Carlsbad, CA) was then added to each well. Transfected cells were maintained at 37 degrees C in 5% CO2 for 72 hours, 20 microL of ONE-Glo Reagent (Promega) was added to wells for luciferase quantification. Raw luminescence reads were normalized to Ambion(R) Silencer(R) Negative Control #2 siRNA, then log10 transformed. A robust statistical measure of median absolute deviation (MAD) to standardize siRNA activities from each screen. Common Seed Analysis was used to help prioritize clean hits as opposed to those appearing to arise from seed based off-target effects. Candidate modulators were defined as the genes having a MAD score greater than 1.0 or less than -1.0.

Q: For GCAUCUUUCUGAGUUCACUTT against SLC22A11, which median seed-adjusted z-score is on record?
A: The median seed-adjusted z-score was 0 (inactive).

Q: With CCAGCAUCCCUAGCUCAGATT against SYVN1 as the sequence, how does the median seed-adjusted z-score read?
A: Its median seed-adjusted z-score is -1.41 (active).

Q: For GCCUUUUACGCAAACAUGUTT against P2RY8, which median seed-adjusted z-score is on record?
A: The median seed-adjusted z-score was -0.136 (inactive).

Q: With UGAUUGCACGAACAGCAAATT against MED21 as the sequence, how does the median seed-adjusted z-score read?
A: Its median seed-adjusted z-score is -1.3 (active).

Q: For GAACUAGGAUUUCAUAGCATT against LGR5, which median seed-adjusted z-score is on record?
A: The median seed-adjusted z-score was 0 (inactive).

Q: For AGGUAGAAGAAAUGCAAUATT against PKIA, which median seed-adjusted z-score is on record?
A: The median seed-adjusted z-score was 0.533 (inactive).

Q: Which median seed-adjusted z-score does the source give for CUACCAUUUUCAUCGAGGATT against FREM3 here?
A: The median seed-adjusted z-score was -0.565 (inactive).

Q: For AUAUCAACUUGACCCACCATT against B3GNT7, which median seed-adjusted z-score is on record?
A: The median seed-adjusted z-score was -1.05 (active).

Q: Which median seed-adjusted z-score does the source give for CGCCUCCAGUUUUAACUCUTT against POU2F3 here?
A: Its median seed-adjusted z-score is -1.53 (active).

Q: With GCCCAUUGACUAUUACUUUTT against AR as the sequence, how does the median seed-adjusted z-score read?
A: Its median seed-adjusted z-score is -0.559 (inactive).

Q: For AUUCAUCUCAUAAACAAAATT against BATF2, which median seed-adjusted z-score is on record?
A: The median seed-adjusted z-score was 0.714 (inactive).

Q: For CCUCAAAUGCAGUAUUUUUTT against HMOX1, which median seed-adjusted z-score is on record?
A: Its median seed-adjusted z-score is 0.45 (inactive).

Q: With CUUGAUGACUCUAAACCUATT against RUNX2 as the sequence, how does the median seed-adjusted z-score read?
A: Its median seed-adjusted z-score is 0.335 (inactive).

Q: For GAAGGAUCUCAAACUCGAATT against NECAB1, which median seed-adjusted z-score is on record?
A: The median seed-adjusted z-score was 0.0268 (inactive).

Q: With GGCCGUUACUUACCAGAGUTT against UROD as the sequence, how does the median seed-adjusted z-score read?
A: Its median seed-adjusted z-score is 1.11 (active).

Q: Which median seed-adjusted z-score does the source give for GAAAGAUUGUACCAGUUGATT against CMPK1 here?
A: Its median seed-adjusted z-score is -0.363 (inactive).

Q: Which median seed-adjusted z-score does the source give for CAUGGGACCUGAUUCAAGATT against FCER2 here?
A: The median seed-adjusted z-score was -1.75 (active).

Q: With GAUUCGCAGUUUAGAUGUUTT against PRKAA2 as the sequence, how does the median seed-adjusted z-score read?
A: Its median seed-adjusted z-score is -0.194 (inactive).

Q: For ACUUCAACAUGACCAAAAATT against PPARD, which median seed-adjusted z-score is on record?
A: The median seed-adjusted z-score was 0.0283 (inactive).

Q: With GCAAGGGUCUCGGAUUAUATT against TMPRSS12 as the sequence, how does the median seed-adjusted z-score read?
A: Its median seed-adjusted z-score is 0.0961 (inactive).

Q: For GUACCAAUACUGAUAAGAATT against SLC9A11, which median seed-adjusted z-score is on record?
A: The median seed-adjusted z-score was -0.12 (inactive).

Q: With GUCUUUAAUGCGCACUAUATT against FEZF1 as the sequence, how does the median seed-adjusted z-score read?
A: The median seed-adjusted z-score was 0.155 (inactive).

Q: Which median seed-adjusted z-score does the source give for GGACAUGACAGCAACCUUUTT against EGR1 here?
A: The median seed-adjusted z-score was 0.0836 (inactive).

Q: With GCGCUUCUGGUGUACGACATT against RAB17 as the sequence, how does the median seed-adjusted z-score read?
A: Its median seed-adjusted z-score is 0.473 (inactive).

Q: Which median seed-adjusted z-score does the source give for AGAUCGAGCCGGACAUGAUTT against NACC1 here?
A: Its median seed-adjusted z-score is 1.59 (active).

Q: For GGCUUAAAGACAUUGAACATT against KLHL1, which median seed-adjusted z-score is on record?
A: The median seed-adjusted z-score was 0.067 (inactive).

Q: Which median seed-adjusted z-score does the source give for GGACUGCACUACUCCAUGATT against ADAMTS2 here?
A: Its median seed-adjusted z-score is -0.338 (inactive).

Q: Which median seed-adjusted z-score does the source give for GGUCUGUACUGGGAUUCAUTT against PKD2L2 here?
A: Its median seed-adjusted z-score is -0.0723 (inactive).

Q: Which median seed-adjusted z-score does the source give for UAGCUUCGGUGAUCAAGAATT against ANXA9 here?
A: Its median seed-adjusted z-score is 0.055 (inactive).

Q: Which median seed-adjusted z-score does the source give for CAGGUAUGGUGAACCGUGATT against YES1 here?
A: The median seed-adjusted z-score was -0.508 (inactive).

Q: For CGAGGAUAUUGACUGGGUATT against PRKCZ, which median seed-adjusted z-score is on record?
A: The median seed-adjusted z-score was -0.175 (inactive).

Q: For GGUCUAACUCAAUAAUGGATT against REV3L, which median seed-adjusted z-score is on record?
A: Its median seed-adjusted z-score is 0.062 (inactive).

Q: Which median seed-adjusted z-score does the source give for GGGUAAUUGGAACAUGUUUTT against RCN3 here?
A: Its median seed-adjusted z-score is -2.44 (active).

Q: For GAACUUAGCUAAAUUGACUTT against BCHE, which median seed-adjusted z-score is on record?
A: Its median seed-adjusted z-score is 0.117 (inactive).

Q: Which median seed-adjusted z-score does the source give for GGAGAUAGAACCUUCCAGATT against HLA-B here?
A: The median seed-adjusted z-score was -0.355 (inactive).

Q: For CAUUCGACAUAGAAGAGUUTT against ZNF551, which median seed-adjusted z-score is on record?
A: The median seed-adjusted z-score was -0.171 (inactive).

Q: Which median seed-adjusted z-score does the source give for CGACAAUGCGGUCAACCUUTT against CD28 here?
A: The median seed-adjusted z-score was -0.993 (inactive).

Q: For GGAGAUAUUUUUGACGGAATT against ZFHX3, which median seed-adjusted z-score is on record?
A: The median seed-adjusted z-score was 0.045 (inactive).

Q: Which median seed-adjusted z-score does the source give for GCAUGCAGAUGUUCGGCAATT against CACNA1F here?
A: Its median seed-adjusted z-score is 0.22 (inactive).

Q: Which median seed-adjusted z-score does the source give for CCUCCUCACCAAACCCAUUTT against SLC5A1 here?
A: The median seed-adjusted z-score was -0.812 (inactive).

Q: Which median seed-adjusted z-score does the source give for GAGCUGACGUGUACUCAUATT against USP5 here?
A: Its median seed-adjusted z-score is 0.596 (inactive).

Q: For GGAUUAUGAAGAAUGGAAATT against ORC6L, which median seed-adjusted z-score is on record?
A: Its median seed-adjusted z-score is 0 (inactive).

Q: With CUAUGCCCGUGGUCACUAUTT against TUBA4A as the sequence, how does the median seed-adjusted z-score read?
A: Its median seed-adjusted z-score is -0.594 (inactive).

Q: Which median seed-adjusted z-score does the source give for GAAGUUCUCUUUACAACCATT against RFX2 here?
A: The median seed-adjusted z-score was 0.271 (inactive).

Q: Which median seed-adjusted z-score does the source give for GACUCAUCGUGAUGAGAUUTT against SLC7A9 here?
A: The median seed-adjusted z-score was 0.194 (inactive).

Q: With ACGCAGAUUUCUACAGAAATT against COX6C as the sequence, how does the median seed-adjusted z-score read?
A: Its median seed-adjusted z-score is -0.0449 (inactive).

Q: With GGGUCUCAGAAGACGUGUATT against CRAT as the sequence, how does the median seed-adjusted z-score read?
A: The median seed-adjusted z-score was -1.42 (active).

Q: Which median seed-adjusted z-score does the source give for AGCUGGAGGUCAACAAGUATT against TIMP3 here?
A: Its median seed-adjusted z-score is -1.05 (active).

Q: Which median seed-adjusted z-score does the source give for CUACUGGAGCAACACUGUATT against NDUFA4 here?
A: The median seed-adjusted z-score was 0 (inactive).

Q: Which median seed-adjusted z-score does the source give for AGAUGAAACUUCUACUGAATT against POLR2H here?
A: Its median seed-adjusted z-score is -2.74 (active).

Q: Which median seed-adjusted z-score does the source give for GGCAAAAUCUGGACACCAUTT against TFAP4 here?
A: The median seed-adjusted z-score was -0.0515 (inactive).

Q: With CUAACGUAGAGGAAGCAUUTT against RAB11B as the sequence, how does the median seed-adjusted z-score read?
A: The median seed-adjusted z-score was -0.857 (inactive).

Q: Which median seed-adjusted z-score does the source give for GCACCUUGCAGGAUUGGAATT against PEAR1 here?
A: The median seed-adjusted z-score was 0.071 (inactive).

Q: With CUGCAGCUUUUAUCACAAATT against SLC25A33 as the sequence, how does the median seed-adjusted z-score read?
A: The median seed-adjusted z-score was -0.0252 (inactive).
